# Screening results (PubChem)
# DAT uptake mod: changed human dopamine transporter uptake under cocaine IC80 | Q01959 | LLC-PK1 hDAT cells, [14C]-dopamine uptake with cocaine IC80; actives deviate in either direction | B-score at 10 µM | hit rate 1.3% among 110,000;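 active means Z score or B-score, a plate-position-corrected score, falls beyond the plate's 99.7% confidence bounds, in either direction; inactive means both scores lie inside the 99.7% bounds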;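 further: scored against the spread of the other compound wells on the same plate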
# D1 mod: D1 dopamine receptor (human) allosteric modulation | P21728 | HEK293 D1, CRE-luciferase, dopamine EC30 potentiation; actives deviate in either direction | B-score at 10 µM | hit rate 5.9% among 58,000 | AID 641;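 active means luminescence count or its row- and column-corrected plate score outside the 99.7% band of the plate's sample wells, on either side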
# Target sequence (P21728 whole entry, looked up): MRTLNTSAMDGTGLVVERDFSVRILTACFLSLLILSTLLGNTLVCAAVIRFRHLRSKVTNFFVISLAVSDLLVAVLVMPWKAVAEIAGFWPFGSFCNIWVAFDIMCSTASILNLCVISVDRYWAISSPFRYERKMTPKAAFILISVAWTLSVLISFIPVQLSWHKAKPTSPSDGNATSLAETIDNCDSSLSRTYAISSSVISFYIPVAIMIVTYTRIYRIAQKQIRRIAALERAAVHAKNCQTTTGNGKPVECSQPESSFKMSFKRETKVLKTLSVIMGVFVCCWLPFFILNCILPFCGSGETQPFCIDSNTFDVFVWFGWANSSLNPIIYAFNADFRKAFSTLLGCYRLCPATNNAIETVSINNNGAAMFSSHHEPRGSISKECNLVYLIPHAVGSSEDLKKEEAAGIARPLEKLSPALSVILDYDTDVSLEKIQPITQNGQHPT
# PKA inh: PKA (human) kinase inhibition | P17612 | inhibition, % at 6 µM | PKA Kemptide phosphorylation, Kinase-Glo ATP luminescence | hit rate 0.1% among 65,000;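 active means inhibition above the screen-wide mean inhibition plus 3 SD, cut at about 21% in these data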
# ROCK2 blocker: inhibitors of human Rho kinase 2; hit rate 0.35% among 60,000; O75116; inhibition, % at 6 µM; purified ROCK2, Kinase-Glo ATP depletion luminescence; AID 604;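 active means inhibition above the screen-wide mean inhibition plus 3 SD, cut at about 18% in these data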;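 further: plate controls were DMSO wells for no effect and Y-27632 control wells after no-enzyme background subtraction for full effect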
# * marks the source's active call; other numbers are inactive results; . = no result given. This is one part of a sample in which hits are shown more often than they occur.
SMILES,DAT uptake mod,D1 mod,PKA inh,ROCK2 blocker
COc1ccc(NC(=O)c2ccc3snnc3c2)cc1,-2.91*,.,.,.
N#Cc1nc(-c2ccc(OCc3ccccc3)cc2)oc1NCc1ccco1,-0.362,-0.568,8.9,1.9
Nc1nc(-c2cccc(NS(=O)(=O)c3ccccc3)c2)cs1,-0.639,0.157,-3.6,-2.4
COC(=O)C[C@H]1c2cc(F)ccc2S(=O)(=O)N1c1ccc(N(C)C)cc1,-0.255,.,.,.
O=C(c1cc2ccccc2oc1=O)N1CCN(c2ccccn2)CC1,-0.88,-0.328,3.0,4.9
COC(=O)c1ccccc1S(=O)(=O)N1Cc2cc([N+](=O)[O-])ccc2Oc2ccccc21,1.29,.,.,.
N#CC1=C(N)Oc2n[nH]c(-c3ccc(F)cc3)c2C1c1cccnc1 (stereo not given),0.493,4.82*,2.0,.
CCc1cc2c(=O)c(-c3ccc4c(c3)OCCO4)coc2cc1OC(=O)c1ccco1,1.38,-2.88*,8.1,7.2
O=C1CC(N2CCN(c3cccc(C(F)(F)F)c3)CC2)C(=O)N1c1ccccc1 (stereo not given),-1.17,0.886,3.3,0.9
Cc1cccc(N2CCN(C(=O)C3CCN(S(=O)(=O)c4cccc5nsnc45)CC3)CC2C)c1 (stereo not given),-0.972,0.069,8.5,2.8
O=C(NCc1ccccc1)c1ccc(C2SCC(=O)N2Cc2ccccc2)cc1 (stereo not given),0.458,.,.,.
Cc1ccccc1NC(=O)Nc1ccccc1C(=O)NCc1ccccc1,-0.271,.,.,.
CCN(CC)C(=O)CC(c1ccc2c(c1)OCO2)c1c(OC)cc(OC)c2ccc(=O)oc12 (stereo not given),2.67*,.,.,.
O=C1CC(N2CCN(c3cccc(C(F)(F)F)c3)CC2)C(=O)N1c1ccccc1F (stereo not given),3.16*,-0.937,-6.6,-2.3
O=C(NCCN1CCN(c2ccccc2)CC1)C1CCN(S(=O)(=O)N2CCOCC2)CC1,-1.04,-0.0615,16.1,9.0
COc1ccc(N2CCN(C(=O)COc3ccccc3)CC2)cc1,1.86*,0.432,7.5,6.7
COc1ccc2c(c1)sc1nc(-c3ccccc3)cn12,0.0213,-7.32*,-6.3,-14.2
CCN(CC)C(=O)Oc1ccc2c(=O)c(-c3ccc(OC)cc3)c(C)oc2c1,3.22*,0.376,8.6,4.5
O=C(Nc1ccc(Cl)cc1)Nc1cccnc1,-2.33*,.,.,.
Cc1ccc(-c2nc(-c3ccccc3)no2)cc1,-0.182,.,.,.
CC1CCCCC1NS(=O)(=O)c1ccc(S(=O)(=O)N2CCCC2)cc1 (stereo not given),-5.02*,0.992,-1.3,-3.6
O=C(NCc1ccco1)C1CC(c2cc(C(F)(F)F)cc(C(F)(F)F)c2)=NO1 (stereo not given),-0.438,.,.,.
Cc1ccc(C)c(S(=O)(=O)C(C#N)c2nc3ccccc3nc2N2CC(C)OC(C)C2)c1 (stereo not given),0.169,-2.66*,5.6,5.0
Fc1ccc(-c2nnc(NC3=NCCCCC3)o2)cc1,.,-6.59*,-13.9,-23.3
O=C1CSC(c2cn(-c3ccccc3)nc2-c2cccs2)N1CC1CCCO1 (stereo not given),2.74*,-0.0379,4.4,1.8
SMILES,DAT uptake mod,D1 mod,PKA inh,ROCK2 blocker
CCN1CCN(c2ccc(NC(=O)CCc3c(C)nc4c(-c5ccccc5)c(C)nn4c3C)cc2)CC1,2.52*,.,.,.
N[C@@H](Cc1ccc(O)cc1)c1nnc([C@H](CC(=O)O)NC(=O)C2CCNCC2)o1,-0.566,.,.,.
CC1CCC2(CC1)NC(=O)c1ccccc1O2 (stereo not given),0.352,-2.42*,3.4,2.4
Cc1nc(-c2cccc(NS(=O)(=O)c3cccc4ccccc34)c2)cs1,3.5*,.,.,.
COc1cc2c(c(OC)c1CC=C(C)C)C[C@H](c1ccc(O)cc1O)CO2,3.35,.,.,.
COC(=O)C1=C(C)N(CCCC(=O)O)C(=O)NC1c1ccccc1OS(=O)(=O)c1ccc([N+](=O)[O-])cc1 (stereo not given),-0.136,.,.,.
COc1ccccc1NC(=O)N1CCC(c2nc3cc(C)c(C)cc3[nH]2)CC1,-0.0618,.,.,.
Cc1cccc(-n2ncc3c(N4CCCC4)ncnc32)c1,-0.871,-7.31*,7.7,6.9
c1ccc(-c2c(-c3ccccc3)n(Cc3ccco3)c3ncnc(NCCCn4ccnc4)c23)cc1,1.27,.,.,.
COCCNC(=O)C1c2ccccc2C(=O)N(CCOC)C1c1ccc(F)cc1 (stereo not given),-7.61*,-0.367,6.1,.
COc1ccc(OC2C(=O)N(Cc3ccc4c(c3)OCO4)C2c2sccc2C)cc1 (stereo not given),0.375,.,.,.
CN(CC1CCCO1)S(=O)(=O)c1ccc(C(=O)Nc2nc3cc4c(cc3s2)OCO4)cc1 (stereo not given),.,-4.35*,-6.7,2.2
COc1ccc([C@H]2C=C3CN(C(=O)OC(C)(C)C)S(=O)(=O)[C@H]3C[C@H]2OC(=O)c2cccs2)cc1,0.406,.,.,.
c1coc(CNc2ncnc3nc[nH]c23)c1,0.0862,0.585,17.2,25.2*
CC(C)c1ccc(-c2nn(-c3ccccc3)cc2C2C(C#N)=C(N)OC3=C2C(=O)CC(C)(C)C3)cc1 (stereo not given),0.526,.,.,.
O=C(O)C1=C[C@H](c2ccc(F)cc2)C[C@H](OCc2ccc(CO)cc2)O1,0.729,.,.,.
Cc1nc(NCc2ccco2)c2c3c(sc2n1)CCC3,0.0783,-4.71*,8.1,8.2
COc1ccc(-c2nnn(CC(=O)N(C3CCCCC3)C(C)C(=O)NC3CCCC3)n2)cc1OC (stereo not given),1.51,3.27,-0.6,0.1
COCCNc1nc(SCC(=O)N2CCN(c3ccccc3)CC2)nc2ccccc12,1.94,-0.474,6.5,.
Cc1ccc(O)c(O)c1,0.878,.,.,.
Cc1ccccc1NC(=O)c1cnc2ccccn2c1=O,0.256,-5.82*,4.3,3.1
c1ccc(-c2noc(-c3ccc4ccccc4c3)n2)nc1,0.261,-4.39*,-2.7,-13.6
Cc1ccccc1-c1nc2ccccc2c(=O)n1/N=C/c1ccccc1[N+](=O)[O-],1.12*,.,.,.
CC(C)(C)OC(=O)N1CCC[C@H]1c1nnc(SCc2ccccc2Cl)o1,-0.109,-0.0537,4.0,4.9
COc1ccc(NC(=O)CSc2nc(C)c3c(c2C#N)CCCC3)cc1,1.01,.,.,.
SMILES,DAT uptake mod,D1 mod,PKA inh,ROCK2 blocker
c1coc(CNc2nc(N3CCCCC3)nc3ccccc23)c1,-0.0401,-3.71*,10.2,3.0
CC1(C)CC(=O)c2c(n(-c3cccc4ccccc34)ccc2=O)C1,0.91,.,.,.
Cc1cc(C(=O)CSc2nnc(-c3cccc(F)c3)n2N)c(C)n1Cc1ccc2c(c1)OCO2,-0.402,-7.82*,6.9,3.5
CCn1c(=O)c2c(nc3n2CCS3)n(C)c1=O,0.533,.,.,.
CC1=Nc2ccccc2/C1=C\c1nc(-c2ccc(F)cc2)oc1O,-0.54,.,.,.
CCN(CC)C(=O)CC(c1ccc(N(C)C)cc1)c1c(OC)cc(OC)c2ccc(=O)oc12 (stereo not given),0.951,.,.,.
CCn1c(SCC(=O)Nc2cc(C)on2)nc2sc(C)c(C)c2c1=O,.,6.87*,9.1,4.9
C=CCNC(=O)c1onc(CSc2cccc(OC)c2)c1C(=O)O,-0.966,.,.,.
CC(C)(C)OC(=O)N1CCC[C@H]1c1nnc(SCc2ccc(Cl)cc2Cl)o1,-2.14*,-1.35,6.3,7.0
COC(=O)C[C@H]1c2ccccc2S(=O)(=O)N1Cc1ccc(OC)cc1,0.744,.,.,.
CCCCCCC1/C(=N/O)CCC1C(=O)OC (stereo not given),0.379,2.41,6.2,0.9
COCCN(C(=O)CNC(=O)c1ccco1)C(C(=O)NC1CCCC1)c1cccs1 (stereo not given),-1.3,.,.,.
Cc1cccnc1NC(=O)Nc1ccc(F)cc1,0.0929,-2.45*,3.2,3.5
